Screens: PubChem BioAssay, National Center for Advancing Translational Sciences (NCATS)
RGS4 inh – Inhibitors of Regulator of G Protein Signaling (RGS) 4: qHTS; Transcreener GDP fluorescence polarization, RGS4-accelerated GTP hydrolysis; Regulator of G-protein signaling 4 (Homo sapiens), P49798; AID 504845, 2011; Potency, µM (top dose mostly 114 µM), without a hit: top-dose activity change, negative = inhibition, most hits filed as inhibitors; hit rate 0.039% among 390,000; note: % is set by controls: 0 for no effect and ±100 for the full control effect; nearly all actives have a fitted effect of over 75% in size
Target sequence (P49798 whole entry, looked up): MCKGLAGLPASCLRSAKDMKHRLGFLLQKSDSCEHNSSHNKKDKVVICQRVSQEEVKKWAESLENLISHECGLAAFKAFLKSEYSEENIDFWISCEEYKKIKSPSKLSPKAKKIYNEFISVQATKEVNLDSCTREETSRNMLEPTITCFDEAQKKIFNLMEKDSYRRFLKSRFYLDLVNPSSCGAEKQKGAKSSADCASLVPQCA
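MLSMR compounds (23 nl, pin-transferred) preincubated 10 min at room temperature with a 500nM (2x) first reagent, then RGS4 at 900nM (2x) plus Transcreener GDP mix added; fluorescence polarization (620/688 nm) read before and after 90 min at 30 °C.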
MCF10A rereplic – A quantitative high throughput screen for small molecules that induce DNA re-replication in MCF 10a normal breast cells; MCF 10A DNA re-replication, Hoechst nuclear intensity, 48 h; Potency, µM (top dose mostly 46.1 µM), for the others: at the highest dose activity, positive = re-replication, actives largely listed as activators; hit rate 2.9% among 350,000; note: % of control where 0% means no effect; nearly all actives have a fitted effect of over 50% in size
KB-V1 cytotox – qHTS assay for MDR1-selective chemotherapeutics: Primary screen using the drug-selected MDR subline cells KB-V1 | KB-V1 MDR cells viability, CellTiter-Glo, 72 h | Potency, µM (highest dose often 46.1 µM), most hits filed as cytotoxic | hit rate 3.4% among 400,000 | AID 1347076, 2019; note: % is set by controls: 0 for no effect and ±100 for the full control effect; nearly all actives have a fitted effect of over 60% in size
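qHTS viability screen in drug-selected KB-V1 MDR cells: 72 h compound treatment at 37 degrees C, ATP luminescence end point.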
SW480 rerep – A quantitative high throughput screen for small molecules that induce DNA re-replication in SW480 colon adenocarcinoma cells. SW480 DNA re-replication, Hoechst DNA content imaging, 48 h. Potency, µM (top dose mostly 46.1 µM), for inactives: at the top dose re-replication activation, hits mostly activators. hit rate 1.8% among 340,000. AID 624297, 2012; note: % of control where 0% means no effect; nearly all actives have a fitted effect of over 55% in size
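First, 250 cells per well were seeded. Next, compound or vehicle (23 nL) was pinned in, plates sat 48 hr at 37 C. Finally Hoechst was added for 40 min before fluorescence scanning.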
KB-3-1 tox – qHTS assay for MDR1-selective chemotherapeutics: Primary screen using the parental adenocarcinoma cell KB-3-1. KB-3-1 viability, CellTiter-Glo ATP luminescence, 72 h. AID 1347075, 2019. hit rate 1.4% among 400,000. Potency, µM (titrated, usually from 46.1 µM), usual class: cytotoxic; note: % is set by controls: 0 for no effect and ±100 for the full control effect; nearly all actives have a fitted effect of over 60% in size
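Cytotoxicity measured as CellTiter-Glo luminescence after 72 h at 37 C. Compound titrations were pinned onto drug-naive KB-3-1 parental adenocarcinoma cells grown in DMEM with 10% FBS, and normalized data fitted to concentration-response curves.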
TSG101-PTAP inh – qHTS Assay for Iinhibitors of HIV-1 Budding by Blocking the Interaction of PTAP/TSG101 | Tumor susceptibility gene 101 protein (Homo sapiens), Q99816 | Fluorescence polarization, FITC-PTAP peptide / Tsg101 binding | Potency, µM (highest dose often 115 µM), for the others: top-dose activity change, negative = inhibition, actives largely listed as inhibitors | 340,000 tested, under 10 active; active = well fitted inhibition curve with a large enough effect in the main read-out, with a control signal flat, not every such curve was filed as active; inconclusive = small, poorly fitted or top-dose-only effect, or effect the other way, or a change in a side signal; inactive = no such curve, though single readings can be large or run the other way; note: % of control where 0% means no effect
Target sequence (Q99816 whole entry, looked up): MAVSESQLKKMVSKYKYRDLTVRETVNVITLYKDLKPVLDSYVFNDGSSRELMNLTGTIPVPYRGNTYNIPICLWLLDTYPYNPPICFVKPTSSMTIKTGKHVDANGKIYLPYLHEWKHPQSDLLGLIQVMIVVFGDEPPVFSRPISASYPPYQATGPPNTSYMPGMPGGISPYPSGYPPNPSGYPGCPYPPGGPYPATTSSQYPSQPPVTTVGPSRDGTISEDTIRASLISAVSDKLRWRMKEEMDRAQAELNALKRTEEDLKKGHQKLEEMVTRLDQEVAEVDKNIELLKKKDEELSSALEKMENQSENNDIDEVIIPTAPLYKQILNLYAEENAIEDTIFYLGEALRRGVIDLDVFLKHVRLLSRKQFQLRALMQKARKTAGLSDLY
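Tsg101 binding domain (10 uM final) was mixed with compound and a FITC-labeled PTAP peptide (50 nM final) in HEPES pH 7.5 buffer with NaCl, Tween 20, EDTA and TCEP; fluorescence polarization was read after 20 min at r.t.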
* marks the source's active call; other numbers are inactive results; [ ] = another dose, or the depositor's remark. Rows were chosen to be rich in hits. Some 6.6% of all compounds tested hit in one or more screens of this group. Unless noted, calls come from the whole dose curve; as a rule, active = well fitted curve in the direction sought with a large enough effect; inconclusive = small, poorly fitted or top-dose-only effect, or another doubt; inactive = no such curve, though single readings can be large; an effect the other way counts as inactive or inconclusive. Potency is the fitted concentration of half-maximal effect.

Screening Brc1ccc(-c2ccc(CNCCSc3nnnn3-c3ccccc3)o2)cc1 returned RGS4 inh -24%, KB-V1 cytotox inactive and KB-3-1 tox inactive.
`Cc1[nH]n(-c2ccccc2)c(=O)c1C(C[N+](=O)[O-])c1ccc(Cl)cc1` (configuration not stated) gave RGS4 inh -43%, MCF10A rereplic inconclusive, KB-V1 cytotox inactive, SW480 rerep 16µM*, KB-3-1 tox inactive and TSG101-PTAP inh 2%.
Screening COc1ccc(-c2noc(CNC(=O)COc3cccc(C)c3C)n2)cc1 returned RGS4 inh -14%.
For COc1ccc(-n2nnnc2/C=C/Nc2cc(C(F)(F)F)ccc2OC)cc1 the results were RGS4 inh -20%, MCF10A rereplic 13%, KB-V1 cytotox inactive, SW480 rerep 3%, KB-3-1 tox inactive and TSG101-PTAP inh 2%.
`Nc1ncnc2c1C1(CCCCC1)Cc1ccccc1-2` gave RGS4 inh -20%, MCF10A rereplic 1%, KB-V1 cytotox 23µM*, SW480 rerep 1%, KB-3-1 tox inconclusive and TSG101-PTAP inh -3%.
Oc1ccc2ccccc2c1SSc1c(O)ccc2ccccc12 was read as RGS4 inh 1.7µM*.
`CCc1ccc(Nc2nnc(-n3nc(C)cc3C)c3ccccc23)cc1` gave RGS4 inh 5%, KB-V1 cytotox inactive and KB-3-1 tox inactive.
Screening Cc1ccc(NC(=O)C2CCCN(S(=O)(=O)c3cccs3)C2)c(C)c1 (configuration not stated) returned RGS4 inh -8%.
Screening O=C(NC1CC1)c1cccc(Nc2ccc(-c3ccc4c(c3)OCCO4)nn2)c1 returned RGS4 inh -5%, MCF10A rereplic 2%, KB-V1 cytotox 16µM*, SW480 rerep -10%, KB-3-1 tox inconclusive and TSG101-PTAP inh -2%.
Screening Cc1ccccc1Oc1nc2c(C)cccn2c(=O)c1/C=C(\C#N)C(=O)Nc1c(C)n(C)n(-c2ccccc2)c1=O returned RGS4 inh inconclusive, MCF10A rereplic 21µM*, KB-V1 cytotox inconclusive, SW480 rerep inconclusive, KB-3-1 tox inactive and TSG101-PTAP inh 1%.
`COC(=O)c1ccc(/C=N/NC(=S)NC(C)C)cc1` gave RGS4 inh -8%[11.4 µM], MCF10A rereplic inconclusive, KB-V1 cytotox inactive, SW480 rerep 16µM*, KB-3-1 tox inactive and TSG101-PTAP inh 0%.
Cc1cc2[nH]c3c4ccccc4nc(C)c3c2cc1C was read as RGS4 inh 1%, MCF10A rereplic 26%, KB-V1 cytotox inconclusive, SW480 rerep 10%, KB-3-1 tox 10µM* and TSG101-PTAP inh 0%.
For O=C(COc1cccnc1[N+](=O)[O-])Nc1cccc(Br)c1 the results were RGS4 inh -5%, MCF10A rereplic 1%, KB-V1 cytotox inactive, SW480 rerep -9%, KB-3-1 tox inactive and TSG101-PTAP inh 2%.
Screening CCc1ccc(OC(C)c2nc(-c3ccc(-n4cccc4)cc3)no2)cc1 (configuration not stated) returned RGS4 inh 30%.
Screening CCCN(CCC)c1nc(-c2ccccn2)nc2ccccc12 returned RGS4 inh 0%, MCF10A rereplic 21µM*, KB-V1 cytotox 2.9µM*, SW480 rerep 10µM*, KB-3-1 tox 4.6µM* and TSG101-PTAP inh -6%.
For CNC(=O)c1c(NC(=O)c2cc(=O)c3cc(C)c(C)cc3o2)sc2c1CCCC2 the results were RGS4 inh -2%, KB-V1 cytotox inactive and KB-3-1 tox inactive.
`O=CNc1c(Cl)cc2c(c1Cl)Cc1cc([N+](=O)[O-])ccc1-2` gave RGS4 inh -21%, MCF10A rereplic inconclusive, KB-V1 cytotox inconclusive, SW480 rerep 21µM*, KB-3-1 tox inconclusive and TSG101-PTAP inh -6%.
COc1ccc(-c2cn[nH]c2-c2ccc(OCc3ccc(F)cc3)cc2O)cc1OC was read as RGS4 inh 2%, MCF10A rereplic 21µM*, KB-V1 cytotox inconclusive, SW480 rerep 18µM*, KB-3-1 tox inconclusive and TSG101-PTAP inh -4%.
Screening CC(=O)c1cccc(NC(=O)Cn2c(=O)c(CNc3ccc(C)cc3)cc3cc4c(cc32)OCCO4)c1 returned RGS4 inh 9%, KB-V1 cytotox inactive and KB-3-1 tox inactive.
O=C(Nc1ccccc1)Nc1nc(-c2ccc(F)cc2)cs1 was read as RGS4 inh -17%, MCF10A rereplic 5%, KB-V1 cytotox inactive, SW480 rerep 2%, KB-3-1 tox inactive and TSG101-PTAP inh -5%.
For O=C(NCc1ccccc1Cl)c1cc(-c2ccccc2)n[nH]1 the results were RGS4 inh 6%, KB-V1 cytotox inactive and KB-3-1 tox inactive.
`CCN(CC)CCOc1ccc(/C(=C(\Cl)c2ccccc2)c2ccccc2)cc1` gave RGS4 inh 4%, MCF10A rereplic 5.2µM*, KB-V1 cytotox inactive, SW480 rerep 4%, KB-3-1 tox inconclusive and TSG101-PTAP inh -1%.
Screening Clc1ccccc1-c1nnc2sc(C3COc4ccccc4O3)nn12 (configuration not stated) returned RGS4 inh 4%, MCF10A rereplic -3%, KB-V1 cytotox 16µM*, SW480 rerep 0%, KB-3-1 tox inactive and TSG101-PTAP inh -5%.
CC(=O)Nc1ccc(S(=O)(=O)NC2CC(=O)N(c3ccc(C)c(C)c3)C2)cc1 (configuration not stated) was read as RGS4 inh 8%, MCF10A rereplic -1%, KB-V1 cytotox inactive, SW480 rerep 1%, KB-3-1 tox inactive and TSG101-PTAP inh 1%.
For COc1ccc(-c2noc(-c3cccc(OC)c3OC)n2)cc1 the results were RGS4 inh -20%.
